Laboratory results as given in PubChem BioAssay (Tox21).
Calls of active or inactive are those of the source. Calls come from the whole dose curve; as a rule, active = well fitted activation curve with a large enough effect in the repeat runs; inconclusive = weak or mixed curves; inactive = flat fitted curve, though single readings scatter.

assay: Caspase-3/7 induction in CHO-K1 cells by small molecules, qHTS assay (AID 1346980); settings: CHO-K1 caspase-3/7 induction, Caspase-Glo luminescence, 17 h; series mostly up to 92.4 µM; caspase-3/7 activation: at the top concentration; note: nearly all actives have a fitted effect of over 15% in size
Source text: National Center for Advancing Translational Sciences [NCATS]
NIH Chemical Genomics Center [NCGC]
U.S. Environmental Protection Agency [EPA]
National Institutes of Environmental Health Sciences [NIEHS]
National Toxicology Program [NTP]
Apoptosis is a process of programmed cell death and plays a central role in the development of multicellular organisms. It is a highly regulated process and induces cell death by activating caspases, which are the members of cysteine aspartic acid-specific protease (caspase) family. Caspases involved in apoptosis are classified by their mechanism of action as initiator caspases (caspase-2, -8, -9 and -10) and executioner caspases (caspase-3, -6, and -7). Inhibition of apoptosis results in number of cancers, autoimmune diseases, inflammatory diseases and viral infection. To identify small molecule compounds that induce apoptosis, a homogeneous, luminescent Caspase-Glo 3/7 assay was used. Wild type CHO-K1 cells were used to screen Tox21 libraries for identifying caspase-3/7 activity inducers.
CHO-K1 cells were dispensed at 1,500 per well in 5uL of culture medium into white solid bottom 1536-well plates (Corning Life Sciences, Corning, NY) using a Multidrop Combi (Thermo Scientific, Waltham, MA) dispenser. The assay plates were incubated at 37 C and 5% CO2 for 5hr, and then 23nL of compounds dissolved in DMSO and positive control were transferred using a Pintool station (Wako, San Diego, CA). The assay plates were incubated at 37C and 5% CO2 for 17hr. For caspase-3/7 activity read, 4uL of Caspase-Glo 3/7 reagent (Promega Corporation, Madison, WI) was added to each well of the assay plates using Flying Reagent Dispenser (FRD, Aurora Discovery, San Diego, CA) and incubated the assay plates at room temperature for 30min. The luminescence signal was quantified using a ViewLux plate reader (Perkin Elmer, Shelton, CT).
% is set by controls: 0 for no effect and ±100 for the full control effect; potency is the fitted concentration of half-maximal effect.

SMILES	caspase-3/7 activation	Potency
CC(C)c1cccc(C(C)C)c1NC(=O)NS(=O)(=O)c1cc(C(C)(C)O)co1	-0.0257% (inactive)	–
C[C@@H](C1=C(CCN(C)C)Cc2ccccc21)c1ccccn1	0.142% [at 42.5 µM] (inactive)	–
CCOC(=O)C1=NN(c2ccccc2)C(=O)C1	0.0536% (inactive)	–
Cn1sccc1=O	–	inactive
O=C(O)COC(=O)Cc1ccccc1Nc1c(Cl)cccc1Cl	0.649% [at 42.5 µM] (inactive)	–
C=CC(=O)OCC(C)OCC(C)OCC(C)OC(=O)C=C (stereo not given)	–	24.3 µM (active)
c1ccc(CNCc2ccccc2)cc1	0.452% (inactive)	–
N=C(N=C(N)N)N1CCOCC1	-0.268% [at 42.5 µM] (inactive)	–
CCCCOc1cc(C(=O)OCCN(CC)CC)ccc1N	0.875% [at 42.5 µM] (inactive)	–
CC/C(=C\C(=N/O)C(N)=O)C(C)[N+](=O)[O-] (stereo not given)	-0.45% (inactive)	–
CCCCCCCCCCCCCCC1CO1 (stereo not given)	0.06% (inactive)	–
C=C(C)C(=O)OCCN(C)C	-2.24% (inactive)	–
N#Cc1cc2ccccc2c2ccccc12	4.3% (inactive)	–
CC(C)(C)c1cc(CCC(=O)OCC(COC(=O)CCc2cc(C(C)(C)C)c(O)c(C(C)(C)C)c2)(COC(=O)CCc2cc(C(C)(C)C)c(O)c(C(C)(C)C)c2)COC(=O)CCc2cc(C(C)(C)C)c(O)c(C(C)(C)C)c2)cc(C(C)(C)C)c1O	0.514% [at 42.5 µM] (inactive)	–
Cc1cccc(Oc2ccccc2)c1	0.329% (inactive)	–
C=C(C)C(=O)OCCOc1ccccc1	1.42% (inactive)	–
CC(C)(C)c1ccc(S)cc1	2.86% (inactive)	–
CCOc1cc(OCC)c(C(=O)CCC(=O)O)cc1OCC	0.103% [at 42.5 µM] (inactive)	–
CCOC(=O)C1=C(C)NC(C)=C(C(=O)OC)C1c1cccc([N+](=O)[O-])c1 (stereo not given)	-0.531% [at 42.5 µM] (inactive)	–
O=C(Nc1ccccc1)OCC(CN1CCCCC1)OC(=O)Nc1ccccc1 (stereo not given)	-1.11% [at 42.5 µM] (inactive)	–

SMILES	caspase-3/7 activation	Potency
CCCCOc1ccc(CC(=O)NO)cc1	-0.548% [at 42.5 µM] (inactive)	–
CC(=O)O[C@H]1C[C@@H]2CC[C@@H]3[C@H](CC[C@@]4(C)[C@H]3C[C@H]([N+]3(C)CCCCC3)[C@@H]4OC(C)=O)[C@@]2(C)C[C@@H]1N1CCCCC1	1.94% [at 42.5 µM] (inactive)	–
O=C(O)C1CCC(C(=O)O)CC1 (stereo not given)	0.272% (inactive)	–
CCCCCCOC(=O)CCC	-0.255% (inactive)	–
CC(C)CCCCCCOC(=O)c1ccc(C(=O)OCCCCCCC(C)C)c(C(=O)OCCCCCCC(C)C)c1	1.08% (inactive)	–
O=[N+]([O-])c1cc[n+]([O-])cc1	-1.78% (inactive)	–
CCCCCCCCCO	-0.771% (inactive)	–
CC(C)(C)C(=O)OCOP(=O)(COCCn1cnc2c(N)ncnc21)OCOC(=O)C(C)(C)C	1.6% [at 42.5 µM] (inactive)	–
O=C(O)Cn1c(C(=O)Nc2nc(-c3ccccc3Cl)cs2)cc2ccccc21	0.898% [at 42.5 µM] (inactive)	–
Cl/C(=C\n1cncn1)c1ccc(Cl)cc1Cl	0.228% [at 42.5 µM] (inactive)	–
NCc1ccccc1	-1.71% (inactive)	–
CCOC(=S)SSC(=S)OCC	-0.19% (inactive)	–
CCCc1ccccc1	1.09% (inactive)	–
CC[C@H](C)[C@@H](C(=O)O)n1sc2ccccc2c1=O	0.398% (inactive)	–
O=C(O)/C=C/c1cnc[nH]1	0.527% (inactive)	–
Cc1cc(CC(=O)O)c(C)n1-c1ccc(Cl)cc1	-1.22% [at 42.5 µM] (inactive)	–
CCCOc1ccc2nc(NC(=O)OC)[nH]c2c1	-0.558% [at 42.5 µM] (inactive)	–
Cc1ccccn1	-1.76% (inactive)	–
CCCCCCCCN(C)C	0.225% (inactive)	–
CCOC(=O)CC(C)C	-0.428% (inactive)	–
